This is an account of results in PubChem BioAssay.

Activity calls are given as the source filed them. Cut-off read from the data, not from the text of the source: active = fold change permeability below about 0.7 or above about 1.3; inactive = in between.

The assay in a line: modulators of brain endothelial barrier permeability, primary screen, cell-based, FITC-avidin fluorescence, HTS (AID 1963498). Note: test concentration not given here. To be noted: actives lie on both sides.
Turning to `CC(C)[C@H]1c2ccc(F)cc2CC[C@@]1(CCN(C)CCCc1nc2ccccc2[nH]1)OC(=O)C1CC1`, the fold change permeability is 1.3 (active).
Under `COc1ccc2cccc(CCNC(C)=O)c2c1` stands 0.8 (inactive); under `C=C1C[C@@]23CC[C@H]4[C@@](C)(CCC[C@@]4(C)C(=O)O[C@@H]4O[C@H](CO)[C@@H](O)[C@H](O)[C@H]4O)[C@@H]2CC[C@]1(O[C@@H]1O[C@H](CO)[C@@H](O)[C@H](O)[C@H]1O[C@@H]1O[C@H](CO)[C@@H](O)[C@H](O)[C@H]1O)C3`, 1.7 (active).
Under `CNC(=O)Nc1cc(Oc2cncc(OC)c2)c(C2CCCOC2)cn1` (stereo unspecified) stands 1.1 (inactive).
To `CCCN(CC1CC1)c1nc(C)nc(Nc2c(Cl)cc(Cl)cc2Cl)c1Cl` belongs 1.3 (active); to `Nc1cc(Cl)c(NC2=NCCN2)c(Cl)c1`, 1 (inactive).
Take `CN(C)CC[C@@H](c1ccc(Cl)cc1)c1ccccn1`: the fold change permeability was 1.1 (inactive).
Under `O=C(O)C1=CCNCC1` stands 1 (inactive); under `CSc1ccc2c(c1)C(N1CCN(C)CC1)Cc1ccccc1S2` (stereo unspecified), 0.9 (inactive).
To `C[C@]12CC[C@@H]3c4ccc(O)cc4C[C@@H](CCCCCCCCCS(=O)CCCC(F)(F)C(F)(F)F)[C@H]3[C@@H]1CC[C@@H]2O` (stereo partly specified) belongs 1 (inactive); to `C[C@]12CC[C@@H]3c4ccc(O)cc4CC[C@H]3[C@@H]1CCC2=O`, 0.9 (inactive).
`O=C(O)/C=C\C(=O)Nc1ccc(Oc2cccc(Oc3ccc(NC(=O)/C=C\C(=O)O)cc3)c2)cc1`: the fold change permeability was 0.9 (inactive).
Regarding `Cc1ccc(C2Nc3ccccc3C(=O)N2c2ccccc2)s1` (stereo unspecified), the fold change permeability was 1.3 (active).
Take `OC(CCN1CCCCC1)(c1ccccc1)C1CCCCC1` (stereo unspecified): the fold change permeability is 0.8 (inactive).
As to `NCCS`, the fold change permeability was 0.9 (inactive).
Under `COc1ccccc1N1CCN(CCN(C(=O)c2ccc(F)cc2)c2ccccn2)CC1` stands 0.8 (inactive).
Under `CC(C)c1ccc2oc3nc(N)c(C(=O)O)cc3c(=O)c2c1` stands 1 (inactive); under `CC(C)c1cc(/C=C(\C#N)C(=O)NCCCc2ccccc2)cc(C(C)C)c1O`, 0.8 (inactive); under `O=C1N(c2ccccc2)c2ccccc2C1(Cc1ccncc1)Cc1ccncc1`, 0.9 (inactive).
Under `CN(C)CC/C=C1/c2ccccc2Sc2ccc(Cl)cc21` stands 1.1 (inactive).
Regarding `NC(=O)c1cnccn1`, the fold change permeability was 0.9 (inactive).
